# Results filed as inconclusive are left out. A call without a number means that no potency is given here. Calls of active or inactive are those of the source. The call rests on the fitted dose curve; in most records, active means well fitted inhibition curve with a large enough effect; inconclusive means small, poorly fitted or top-dose-only effect; inactive means no such curve, though single readings can be large or run the other way.
# Tested on: Zika virus NS2B-NS3 protease (unlinked complex)
# Experiment: Primary screen GU Rhodamine qHTS for Zika virus inhibitors: Unlinked NS2B-NS3 protease assay (AID 1347159); further: nearly all actives have a fitted effect of over 60% in size
# Details: Recombinant ZIKV NS2B-NS3 protease, Rhodamine110 substrate fluorescence; series mostly up to 107 µM
# From the text: Avindra Nath, Ph.D., National Institute of Neurological Disorders and Stroke (NINDS), Bethesda, MD
# Radhakrishnan Padmanabhan, Ph.D., Georgetown University (GU), Washington D.C.
# Zika Virus causes congenital defects, including microcephaly and is associated with Guillain-Barre syndrome, eningoencephalitis and myelitis in infected adult. […] Using a target-based approach, we hope to establish a screening paradigm to uncover novel, cell-active NS2B-NS3 protease (Zika Virus) specific inhibitors from NCATS' collection of small molecules using qHTS.
# Four assay panel was created to identify potential Zika Virus inhibitors. Namely, (1) GU unlinked NS2B-NS3 AMC tagged protease qHTS, (2) GU unlinked NS2B-NS3 Rhodamine tagged protease qHTS, (3) NINDS linked NS2B-NS3 AMC tagged protease qHTS, (4) NINDS linked NS2B-NS3 Rhodamine tagged protease qHTS. Active compounds were re-acquired and re-screened to confirm inhibition. Inhibitors were further screened against various confirmatory and counterscreens in dose response format.
# Early Translation Branch (ETB)
# National Center for Advancing Translational Sciences (NCATS), Rockville, MD
# National Institute of Health (NIH), Bethesda, Maryland
# Padmanabhan lab provided the NS2B hydrophilic domain and NS3 protease domain in a noncovalent complex used for the unlinked assay. Control compound aprotinin is obtained from Thermo Scientific (#78432; Waltham, Massachusetts). Rhodamine110 substrate ([N-Cbz]-Nle-Lys-Arg-Arg-Rhod110-Arg-Arg-Lys-Nle-[N-Cbz]) was purchased from either Genscript or Bachem.
# 1536-well Protease (Rhodamine110 Substrate) Assay:
# Briefly, 3 microL of enzyme (25 nM final concentration), in assay buffer (10 mM Tris-HCl pH 8.0 with 0.01% Tween 20) were dispensed into a 1,536-well solid-bottom black plate (Greiner Bio One, Monroe, NC). Twenty-three nL of compounds (final concentration range 7.28 nM to 114 microM) or control Aprotinin (final concentration range 3.47 nM to 114 microM) were transferred via Wako Pin-tool (Wako Automation, Richmond, VA). Samples were incubated (room temperature, protected from light) for 15 minutes followed by a 1 microL Rhodamine110 substrate addition (1.5 microM final concentration). Plates were then immediately read on a ViewLux High-throughput CCD imager (PerkinElmer, Waltham, MA) equipped with FITC fluorescence optics (480(20) nm excitation, 540(25) nm emission), then incubated (room temperature, protected from light) for 15 minutes (~15% conversion). The change in fluorescence intensity over the 15-minute reaction period was normalized against no-inhibitor and no-enzyme controls and the resulting percent inhibition data were fitted to a 4-parameter Hill equation. Aprotinin was used as intraplate control.
# Potency means the concentration at half of the fitted maximal effect.
row,Compound,Potency
1,Cc1cnc(Nc2cccc(CN3CCOCC3)c2)nc1Nc1cccc(S(=O)(=O)NC(C)(C)C)c1,inactive
2,O=C(Nc1ccc(OC(F)(F)F)cc1)c1sccc1NCc1ccnc2ccccc12,inactive
3,CC(C)(O)CC(=O)NCCn1ccc2ncnc(Nc3ccc(Oc4cccc(C(F)(F)F)c4)c(Cl)c3)c21,inactive
4,c1ccc(CNc2nc(N3CCOc4ccccc43)nc3c2CCCC3)cc1,inactive
5,CC1(COc2ccc3c(c2)ncn3-c2ccc3cccc(N4CCC(N)CC4)c3n2)COC1,inactive
6,NC(=O)c1ccc(N(C(N)=O)c2c(F)cccc2F)nc1-c1ccc(F)cc1F,inactive
7,Cc1cc2c(cc1C1(c3ccc(C(=O)O)cn3)CC1)C(C)(C)CCC2(C)C,10 µM (active)
8,CCCCC(F)(F)[C@@]1(O)CC[C@H]2[C@H](CC(=O)[C@@H]2CCCCCCC(=O)O)O1,inactive
9,COc1ccc(-c2cc3nccn3c(Nc3ncccc3C(N)=O)n2)cc1OC,inactive
10,CNc1nc(Nc2ccc(C(=O)N3CCOCC3)cc2OC)ncc1Cl,inactive
11,C[C@@H](NC(=O)c1ncnc(N)c1Cl)c1ncc(C(=O)Nc2cc(C(F)(F)F)c(Cl)cn2)s1,inactive
12,C[C@@]1(C(=O)Nc2ccc(F)nc2)CCCN1c1nc(Nc2cc(C3CC3)[nH]n2)c2cccn2n1,inactive
13,O=C(O)CCNc1cc(N2CCc3ccccc3CC2)nc(-c2ccccn2)n1,inactive
14,CC(=O)Nc1cccc(-n2c(=O)n(C3CC3)c(=O)c3c(Nc4ccc(I)cc4F)n(C)c(=O)c(C)c32)c1,inactive
15,Cc1c(C(=O)Nc2ccc(N3C[C@@H](C)O[C@@H](C)C3)nc2)cccc1-c1ccc(OC(F)(F)F)cc1,inactive
16,COc1ccc(CCC(=O)Nc2nc3ccc(Cl)cc3s2)cc1OC,inactive
17,Cc1cccc2c1CC[C@H](CN1CCC(c3c(Cl)cccc3Cl)CC1)C[C@@H]2O,inactive
18,Cc1nc2c([nH]1)CCN(C(=O)c1ccc(NC(=O)c3ccccc3-c3ccccc3)cc1)c1ccccc1-2,inactive
19,CC1CCN(c2cc(N3CCN(C)CC3)ccc2NC(=O)c2cc(C#N)c[nH]2)CC1,inactive
20,COc1cc2nccc(Oc3ccc(NC(=O)Nc4cc(C)on4)c(Cl)c3)c2cc1OC,inactive

row,Compound,Potency
1,CNC(=O)c1c(-c2ccc(F)cc2)oc2cc(N(CCO)S(C)(=O)=O)c(C3CC3)cc12,inactive
2,CCN1CCC(n2cc(CNc3cc(Cl)c4ncc(C#N)c(Nc5ccc(F)c(Cl)c5)c4c3)nn2)CC1,inactive
3,COc1ccc(Cn2ccc3ccc(C(=O)NO)cc32)cc1,inactive
4,C[C@@H](N)c1ccc(C(=O)Nc2ccnc3[nH]ccc23)cc1,inactive
5,O=C1C(c2c(O)[nH]c3ccccc23)=Nc2ccccc21,inactive
6,CCn1c(-c2nonc2N)nc2cncc(CNC3CCNCC3)c21,inactive
7,c1cc(OCCN2CCCCC2)cc(-c2n[nH]c3ccc(-c4ncn[nH]4)cc23)c1,inactive
8,C[C@H](c1ccc(F)cc1CCCC(=O)O)N(c1cc(F)ccc1F)S(=O)(=O)c1ccc(Cl)cc1,14.1 µM (active)
9,CC(C)(C)c1nc(-c2cccc(NS(=O)(=O)c3c(F)cccc3F)c2F)c(-c2ccnc(N)n2)s1,14.1 µM (active)
10,O=C(Nc1cccc(C(F)(F)F)c1)Nc1cc(S(=O)(=O)NC2CC2)ccc1-c1ccsc1,22.4 µM (active)
11,COc1cc(Nc2nc3ccccc3nc2NS(=O)(=O)c2ccc(NC(=O)c3ccc(C)c(OC)c3)cc2)cc(OC)c1,1.78 µM (active)
12,N#CC1(c2cccc(C(=O)Nc3cc(Oc4ccc5nc(NC(=O)C6CC6)sc5n4)ccc3F)c2Cl)CC1,22.4 µM (active)
13,O=C1NC(=O)C(c2cnc3ccccn23)=C1c1cn2c3c(cccc13)CN(C(=O)N1CCOCC1)CC2,inactive
14,CC(C)(OCc1nn(Cc2ccccc2)c2ccccc12)C(=O)O,inactive
15,Cn1cnc(-c2cc3nccc(Oc4ccc(NC(=S)NC(=O)Cc5ccccc5)cc4F)c3s2)c1,inactive
16,C[C@@]1(c2cc(-c3cncnc3)c(F)cc2F)CCSC(N)=N1,inactive
17,Cc1cnc(-c2cc(N3CCN(C(=O)CCS(C)(=O)=O)CC3)ncc2Cl)c(C)c1,inactive
18,NC(=O)c1noc([C@H](CCCC2CCCCC2)CC(=O)NO)n1,inactive
19,CN1CCN(c2cccc(Nc3nc4c(-c5ccc(S(C)(=O)=O)cc5)cccn4n3)c2)CC1,inactive
20,COC(=O)N1CCN(Cc2cccc(NC(=O)Nc3ccc(C)nc3)c2F)CC1,inactive
